Compound activity from PubChem.
Cl transport mod: KCC2 cotransporter modulators, thallium flux, primary screen, cell-based, HEK293 KCC2, FluoZin-2 fluorescence, MLSMR. Solute carrier family 12 member 5 (Homo sapiens), Q9H2X9. KCC2 cells, thallium flux FluoZin-2 fluorescence. B-score of Tl+ flux slope (higher = more flux/activation; lower = inhibition) at 10 µM. 2.2% of 190,000 active;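 active means thallium flux slope and its plate-corrected score both differing from the plate sample mean at a set confidence after two filtering rounds, in either direction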;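 further: slope of fluorescence scaled to starting intensity during 10 to 20 s after thallium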
EP2 modulator: EP2 receptor modulators, cAMP readout, primary screen, cell-based, HTRF cAMP, PGE2 stimulation. induction, % at 25 µM. EP2-expressing cells, cAMP HTRF FRET, PGE2 co-stimulation. 0.83% of 260,000 active. AID 940, 2007. Prostaglandin E2 receptor EP2 subtype (Homo sapiens), P43116;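 active means compounds whose cAMP rise, as percent of the full-agonist control response, exceeds 60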;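 further: rat C6 glioma line stably carrying human EP2 under a CMV promoter; the protocol text gives 20 µM as final concentration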
Target sequence (P43116 whole entry, looked up): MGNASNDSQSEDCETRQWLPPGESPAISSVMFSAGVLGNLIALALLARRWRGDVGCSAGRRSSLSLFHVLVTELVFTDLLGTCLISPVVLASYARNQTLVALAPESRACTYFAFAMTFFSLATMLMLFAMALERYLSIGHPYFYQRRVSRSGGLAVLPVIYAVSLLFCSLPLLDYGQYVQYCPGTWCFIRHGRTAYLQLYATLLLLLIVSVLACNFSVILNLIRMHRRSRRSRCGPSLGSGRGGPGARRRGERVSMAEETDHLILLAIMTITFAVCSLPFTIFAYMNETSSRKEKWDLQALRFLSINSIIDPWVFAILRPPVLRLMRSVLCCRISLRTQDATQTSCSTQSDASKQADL
S1P3 antag: S1P3 receptor antagonists, primary screen, cell-based. Sphingosine 1-phosphate receptor 3 (Homo sapiens), Q99500. inhibition, % at 4.98 µM. AID 485, 2006. CHO S1P3 NFAT-BLA reporter, FRET fluorescence, antagonist mode. 0.27% of 170,000 active;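 active means inhibition above the plate cutoff, the mean inhibition of test wells on that plate plus 3 SD, cut at about 28% in these data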;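 further: cells challenged with S1P at its EC80 of 0.8 µM; blue over green emission ratio from cleaved BLA substrate after 4 h stimulation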
Target sequence (Q99500 whole entry, looked up): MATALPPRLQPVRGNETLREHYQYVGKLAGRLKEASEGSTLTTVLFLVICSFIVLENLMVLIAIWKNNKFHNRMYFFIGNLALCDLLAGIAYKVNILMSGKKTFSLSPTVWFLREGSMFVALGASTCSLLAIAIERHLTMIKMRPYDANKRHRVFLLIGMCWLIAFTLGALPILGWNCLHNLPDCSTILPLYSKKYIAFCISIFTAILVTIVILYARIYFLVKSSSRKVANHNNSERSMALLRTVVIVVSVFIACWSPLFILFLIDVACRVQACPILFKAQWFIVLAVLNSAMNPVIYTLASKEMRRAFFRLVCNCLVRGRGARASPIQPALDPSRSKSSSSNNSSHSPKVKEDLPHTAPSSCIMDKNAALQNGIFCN
EP2 antag: human EP2 receptor antagonists, primary screen, TR-FRET cAMP, C6 glioma cells; C6 glioma cells expressing human EP2; cells stimulated with saturating PGE2; inhibition, % at 25 µM; 0.52% of 260,000 active;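 active means percent inhibition above 40 after rounding to a whole number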;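 further: rat C6 glioma host cells with rolipram phosphodiesterase inhibitor present; the protocol text gives 20 µM as final concentration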
KCC2 sec1: KCC2 modulators in sodium-free buffer, confirmation, cell-based, HEK293 KCC2, thallium flux, secondary assay | shares compounds with Cl transport mod | FluoZin2 fluorescence; stronger effect = higher value | normalised thallium flux (F/F0 slope) at 10 µM | 15% of 3,700 active | AID 1713, 2009;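 active means thallium flux slope above the same plate's solvent-only control mean plus 3 SD; inconclusive means the two replicate wells disagree; inactive means no significant difference from solvent-only control wells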
KCC2 bumet counter: thallium flux persisting under bumetanide in KCC2 cells, confirmation, counter-screen for KCC2 modulator project, cell-based, HEK293 KCC2, FluoZin2, secondary assay 3. shares compounds with Cl transport mod. HEK293-KCC2 + bumetanide/ouabain; stronger effect = higher value. normalized thallium flux at 10 µM. 49% of 3,700 active;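 active means thallium entry rate above the same plate's blocked-transporter control wells by more than 3 SD; inconclusive means the two repeat wells disagree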;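 further: raw slope of fluorescence over initial fluorescence between 10 and 20 s after thallium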
KCC2 secondary2: KCC2 modulators without ouabain present, confirmation, cell-based, HEK293 KCC2, thallium flux, FluoZin2, secondary assay 2; shares compounds with Cl transport mod; normalized thallium flux at 10 µM; 23% of 3,700 active; AID 1715, 2009; thallium flux FluoZin2 fluorescence; actives lie on both sides; F/F0 rise rate, 10–20 s post-thallium;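 active means thallium flux slope more than 3 SD above or below the plate's solvent-only control mean, mostly below; inconclusive means the two repeat wells disagreed; inactive means no significant shift from solvent-only controls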
HEK293 Tl flux: thallium flux modulation in parental HEK cells, confirmation, counter-screen for KCC2 modulator project, cell-based, counterscreen 1; shares compounds with Cl transport mod; HEK293 parental cells, thallium flux FluoZin2, ouabain; baseline-ratio fluorescence slope, 10–20 s after thallium; thallium flux rate (normalised fluorescence) at 10 µM; 46% of 3,700 active;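 active means thallium flux rate significantly above the same plate's solvent-only control wells, beyond their mean plus 3 SD; inconclusive means the two replicate wells gave conflicting results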
KCC2 ouabain: KCC2 inhibitors and activators, ouabain retest, confirmation, HEK-KCC2 cells. raw Tl+ flux slope (below DMSO = inhibition, above = activation) at 10 µM. shares compounds with Cl transport mod. 48% of 3,700 active. HEK293-KCC2, thallium flux FluoZin2 fluorescence; bidirectional: low = inhibitor, high = activator. AID 1717, 2009;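 active means thallium flux slope beyond 3 SD from same-plate DMSO control mean in most replicates, usually higher, sometimes lower; inconclusive means repeat tests gave conflicting results; inactive means no significant difference from controls in most replicates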;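 further: slope of initial-normalized fluorescence between seconds 10 and 20 after thallium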
HEK293 Tl flux2: native HEK Tl+ uptake effects, second counter-screen – HEK cells, counterscreen 2, counter-screen for KCC2 modulator project, confirmation; shares compounds with Cl transport mod; HEK293 parental, thallium flux FluoZin-2 fluorescence slope; thallium flux slope at 10 µM; 33% of 3,700 active; AID 1718, 2009;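 active means thallium flux slope above the same plate's solvent-control mean plus 3 SD in both duplicate wells; inconclusive means duplicate wells that disagreed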;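 further: run without ouabain in cells lacking the KCC2 cotransporter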
Of the large screens only hits and unclear results are named; the others gave an inactive call (follow-up assays come after a bar, where shown). Most compounds without a hit are left out; they make up all but 3.1% or so of the library.

CCn1c(=O)n(CC(=O)Nc2ccc3c(c2)OC(C)(C)O3)c2cccnc21	none (no result: Cl transport mod, S1P3 antag, EP2 antag)
CC(C)C(=O)Nc1nnc(SCC(=O)Nc2ccccc2F)s1	none (no result: Cl transport mod, S1P3 antag)
O=c1c2cc3c(nc2[nH]c(=S)n1-c1ccccc1)CCCC3	none
NC(=S)N=Nc1c(O)n(Cc2ccc(F)cc2)c2ccccc12	Cl transport mod 4.74 | KCC2 sec1 inconclusive | KCC2 bumet counter 0.0103 | KCC2 secondary2 inactive | HEK293 Tl flux 0.0142 | KCC2 ouabain 0.0289 | HEK293 Tl flux2 0.0123
Cn1c(NCCCO)nc2c1c(=O)n(Cc1ccccc1F)c(=O)n2C	none (no result: S1P3 antag) | KCC2 sec1 inactive | KCC2 bumet counter inconclusive | KCC2 secondary2 inactive | HEK293 Tl flux inactive | KCC2 ouabain inactive | HEK293 Tl flux2 inactive
O=C(CC(Cc1ccccc1)c1ccco1)NC1CCCCC1 (configuration not stated)	none (no result: Cl transport mod, S1P3 antag) | KCC2 sec1 inactive | KCC2 bumet counter inactive | KCC2 secondary2 0.0277 | HEK293 Tl flux inactive | KCC2 ouabain 0.0132 | HEK293 Tl flux2 inactive
CC1=CC(C)(C)n2c(O)c(N=NC(N)=S)c3cc(C)cc1c32	Cl transport mod 8.7 | KCC2 sec1 0.0124 | KCC2 bumet counter 0.033 | KCC2 secondary2 inactive | HEK293 Tl flux 0.0164 | KCC2 ouabain inconclusive | HEK293 Tl flux2 0.0109
CC1=NN(C(N)=S)C(=O)C1N=Nc1ccccc1 (configuration not stated)	Cl transport mod 5.22 | KCC2 sec1 inactive | KCC2 bumet counter 0.0244 | KCC2 secondary2 inactive | HEK293 Tl flux inconclusive | KCC2 ouabain inconclusive | HEK293 Tl flux2 inactive
CCc1cc(C(=O)O)c(NC(=O)C(c2ccccc2)c2ccccc2)s1	Cl transport mod -4.3 (no result: S1P3 antag) | KCC2 sec1 inactive | KCC2 bumet counter 0.0055 | KCC2 secondary2 inactive | HEK293 Tl flux inactive | KCC2 ouabain inactive | HEK293 Tl flux2 inactive
CSc1nc(SC(C)C(=O)O)c2c3c(sc2n1)COC(C)(C)C3 (configuration not stated)	Cl transport mod 4.8 | KCC2 sec1 inactive | KCC2 bumet counter 0.02 | KCC2 secondary2 inconclusive | HEK293 Tl flux 0.0325 | KCC2 ouabain 0.034 | HEK293 Tl flux2 0.0209
CCn1nc(C)c(NS(=O)(=O)c2ccc3c(c2)NC(=O)C(C)(C)O3)c1C	none (no result: Cl transport mod, S1P3 antag)
O=c1[nH]c(CSc2ncnc3sc(-c4ccccc4)cc23)nc2ccccc12	Cl transport mod 27 | KCC2 sec1 inactive | KCC2 bumet counter 0.024 | KCC2 secondary2 inactive | HEK293 Tl flux 0.021 | KCC2 ouabain 0.032 | HEK293 Tl flux2 0.014
Cc1cccc(C(=O)Nc2nnc(-c3cccnc3)o2)c1	Cl transport mod 4.65 | KCC2 sec1 inactive | KCC2 bumet counter 0.00934 | KCC2 secondary2 inactive | HEK293 Tl flux 0.00991 | KCC2 ouabain inactive | HEK293 Tl flux2 inconclusive
O=C(NC(=S)Nc1ccccc1N1CCCC1)c1ccc(F)cc1	Cl transport mod 16 | KCC2 sec1 0.0178 | KCC2 bumet counter 0.0502 | KCC2 secondary2 inactive | HEK293 Tl flux 0.0484 | KCC2 ouabain 0.0393 | HEK293 Tl flux2 0.0154
Cc1cc(C)c2[nH]c(O)c(N=NC(=S)NCC3CCCO3)c2c1 (configuration not stated)	none
CCN(CC)c1ccc(C(=O)O)cc1	none
Oc1[nH]c2ccc(Br)cc2c1N=NC(=S)NCC1CCCO1 (configuration not stated)	Cl transport mod 34.9 | KCC2 sec1 0.0138 | KCC2 bumet counter 0.0483 | KCC2 secondary2 inactive | HEK293 Tl flux inconclusive | KCC2 ouabain 0.0364 | HEK293 Tl flux2 0.0178
COc1ccc2nc(SCC(=O)c3ccc(F)cc3)c(C#N)cc2c1	none (no result: Cl transport mod, S1P3 antag)
Cc1ccc(OC/C(O)=C(\C#N)c2nc3ccccc3s2)cc1	Cl transport mod -4.32 | KCC2 sec1 inactive | KCC2 bumet counter 0.00675 | KCC2 secondary2 0.0222 | HEK293 Tl flux inconclusive | KCC2 ouabain 0.0119 | HEK293 Tl flux2 inactive
Cc1ccc(C)n1-c1ccc(N2CCOCC2)cc1	none
Clc1ccc(-c2cc(COc3ccc4ccccc4c3)no2)cc1	none (no result: S1P3 antag, EP2 antag)
CCOC(=O)Cn1cc(CN2CCc3c(nc(C)[nH]c3=O)C2)c2ccccc21	none (no result: Cl transport mod, S1P3 antag)
O=C(Cn1cnc2c(nnn2Cc2ccccc2)c1=O)c1ccccc1	Cl transport mod -4.72 (no result: EP2 antag) | KCC2 sec1 inactive | KCC2 bumet counter inactive | KCC2 secondary2 0.0237 | HEK293 Tl flux inconclusive | KCC2 ouabain 0.0136 | HEK293 Tl flux2 inactive
O=C(CN(c1ccc2c(c1)OCCO2)S(=O)(=O)c1ccccc1)N1CCN(Cc2ccccc2)CC1	Cl transport mod -4.05 | KCC2 sec1 inactive | KCC2 bumet counter inconclusive | KCC2 secondary2 0.0234 | HEK293 Tl flux inactive | KCC2 ouabain inconclusive | HEK293 Tl flux2 inactive
O=C(Nc1ccc(Cl)c(Cl)c1)c1ccc(Cl)c(Cl)c1	none
Cn1ccnc1C1(O)CCN(C(=O)c2ccc(F)cc2)CC1	none (no result: Cl transport mod, S1P3 antag)
COc1cccc(/C(O)=C2/C(=O)C(=O)N(Cc3ccco3)C2c2ccco2)c1 (configuration not stated)	none (no result: Cl transport mod, S1P3 antag)
